The values below come from PubChem BioAssay AID449739 (Vanderbilt High Throughput Screening Facility, 2010).

About 4,200 (4.2%) of roughly 100,000 compounds were called active. The sample as a whole holds a higher share of actives than the screen did. Values without a mark were called inactive.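 The calls were made as follows: active = single-dose well whose peak fluorescence ratio is a statistical outlier from its plate by either plate-standardised score or position-corrected B-score; inactive = the rest.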

The assay deals with Voltage-dependent T-type calcium channel subunit alpha-1H (Homo sapiens) (UniProt O95180). Put plainly: Cav3.2 calcium influx blockers – cell-based, Fluo-4 calcium fluorescence, FDSS, MLSMR library, primary screen (AID 449739). Conditions: Cav3.2-expressing cells, at 10 µM, active compounds read low.
Sequence of Voltage-dependent T-type calcium channel subunit alpha-1H (Homo sapiens) (O95180 whole entry, looked up): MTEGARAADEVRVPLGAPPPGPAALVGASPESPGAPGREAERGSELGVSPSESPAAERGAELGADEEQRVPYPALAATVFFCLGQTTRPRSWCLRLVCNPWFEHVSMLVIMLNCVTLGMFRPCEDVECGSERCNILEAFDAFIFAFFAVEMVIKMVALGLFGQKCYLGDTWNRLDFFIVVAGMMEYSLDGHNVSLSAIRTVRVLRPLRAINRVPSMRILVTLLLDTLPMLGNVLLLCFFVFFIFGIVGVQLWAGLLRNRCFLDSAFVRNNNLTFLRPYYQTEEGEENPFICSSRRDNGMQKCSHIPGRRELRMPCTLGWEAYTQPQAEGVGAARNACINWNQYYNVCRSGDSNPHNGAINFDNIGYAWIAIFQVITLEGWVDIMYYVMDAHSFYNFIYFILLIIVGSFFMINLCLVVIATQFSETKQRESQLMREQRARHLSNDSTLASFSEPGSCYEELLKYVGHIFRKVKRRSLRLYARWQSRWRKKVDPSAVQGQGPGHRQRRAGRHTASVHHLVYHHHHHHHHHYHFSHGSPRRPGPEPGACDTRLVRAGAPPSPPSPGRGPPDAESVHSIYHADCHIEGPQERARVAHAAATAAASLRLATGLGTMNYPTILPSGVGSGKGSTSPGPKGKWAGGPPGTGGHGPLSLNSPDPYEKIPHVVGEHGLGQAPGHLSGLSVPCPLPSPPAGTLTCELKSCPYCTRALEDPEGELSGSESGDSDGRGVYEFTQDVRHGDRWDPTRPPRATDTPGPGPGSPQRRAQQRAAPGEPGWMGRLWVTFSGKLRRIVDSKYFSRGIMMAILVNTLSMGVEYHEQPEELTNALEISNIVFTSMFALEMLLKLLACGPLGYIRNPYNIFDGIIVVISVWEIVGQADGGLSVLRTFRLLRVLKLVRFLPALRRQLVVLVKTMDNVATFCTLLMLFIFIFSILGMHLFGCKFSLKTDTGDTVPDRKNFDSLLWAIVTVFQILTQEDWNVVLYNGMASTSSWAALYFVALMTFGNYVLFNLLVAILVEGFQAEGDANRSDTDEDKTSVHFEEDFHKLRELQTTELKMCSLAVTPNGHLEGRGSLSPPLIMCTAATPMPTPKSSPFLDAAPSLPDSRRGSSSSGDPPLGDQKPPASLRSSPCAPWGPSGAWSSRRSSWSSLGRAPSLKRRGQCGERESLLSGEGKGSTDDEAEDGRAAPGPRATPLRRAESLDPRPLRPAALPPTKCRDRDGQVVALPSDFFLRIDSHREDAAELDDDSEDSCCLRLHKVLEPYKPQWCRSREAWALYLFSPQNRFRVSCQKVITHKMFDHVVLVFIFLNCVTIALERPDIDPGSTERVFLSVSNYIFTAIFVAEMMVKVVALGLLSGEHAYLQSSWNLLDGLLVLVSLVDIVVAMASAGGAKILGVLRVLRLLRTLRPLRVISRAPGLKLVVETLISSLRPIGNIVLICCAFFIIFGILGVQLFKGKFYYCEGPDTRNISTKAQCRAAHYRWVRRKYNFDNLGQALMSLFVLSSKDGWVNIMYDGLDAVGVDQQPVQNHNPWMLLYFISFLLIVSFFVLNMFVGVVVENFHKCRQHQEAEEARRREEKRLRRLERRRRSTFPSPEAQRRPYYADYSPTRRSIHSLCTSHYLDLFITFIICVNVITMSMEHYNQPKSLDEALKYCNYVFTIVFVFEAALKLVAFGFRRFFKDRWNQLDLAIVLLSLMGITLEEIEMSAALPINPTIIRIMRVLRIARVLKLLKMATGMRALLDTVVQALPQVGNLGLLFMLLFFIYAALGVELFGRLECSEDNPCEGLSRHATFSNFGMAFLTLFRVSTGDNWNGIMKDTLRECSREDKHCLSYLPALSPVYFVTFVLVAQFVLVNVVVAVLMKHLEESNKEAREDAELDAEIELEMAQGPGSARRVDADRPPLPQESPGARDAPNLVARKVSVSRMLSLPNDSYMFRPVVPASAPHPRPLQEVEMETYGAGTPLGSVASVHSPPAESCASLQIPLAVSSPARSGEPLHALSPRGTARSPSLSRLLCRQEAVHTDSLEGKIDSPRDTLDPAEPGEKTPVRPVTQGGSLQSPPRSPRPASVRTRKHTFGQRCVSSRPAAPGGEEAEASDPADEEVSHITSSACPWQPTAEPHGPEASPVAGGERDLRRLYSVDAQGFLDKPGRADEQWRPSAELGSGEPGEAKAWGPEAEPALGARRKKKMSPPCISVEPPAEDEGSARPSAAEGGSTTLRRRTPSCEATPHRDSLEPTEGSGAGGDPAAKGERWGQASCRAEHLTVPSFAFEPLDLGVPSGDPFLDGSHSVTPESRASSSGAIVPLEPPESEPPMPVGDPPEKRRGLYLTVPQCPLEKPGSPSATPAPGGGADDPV
As for `CCN(CC)S(=O)(=O)c1ccc(NC(=O)CN(c2cccc(F)c2)S(C)(=O)=O)cc1`, the B-score was -6.56 (active).

Consider `N#Cc1nc(-c2ccc(OCc3ccccc3)cc2)oc1NCCCN1CCOCC1`, for which the B-score is -0.428.

Turning to `N#Cc1c(NC(=O)CSc2nc3ccccc3c(=O)n2Cc2ccco2)sc2c1CCCC2`, the B-score was -5.99 (active).

For `Cc1cccc(N2CCN(C(c3ccc(N(C)C)cc3)c3nnnn3C(C)(C)C)CC2)c1C` (centres undefined), the B-score was -3.44.

Consider `COc1cccc(N2CC(C(=O)Nc3c(C)cccc3C)CC2=O)c1` (centres undefined), for which the B-score is 0.386.

As to `N#CC1=C(N)Oc2c(sc3ccccc23)C1c1ccco1` (centres undefined), the B-score is -4.64 (active).

Regarding `COc1cccc(N(C(=O)c2ccn[nH]2)C2(C(=O)Nc3c(C)cccc3C)CCCCC2)c1`, the B-score is -4.96 (active).

Take `CNC(=O)c1[nH]cnc1C(=O)N[C@@H](CC(C)C)C(=O)OCc1ccccc1`: the B-score is -0.016.

On to `c1ccc(CSc2nnc(-c3ccco3)c(-c3ccco3)n2)cc1`, for which the B-score is 0.232.

In the case of `O=c1oc2cc(O)ccc2cc1-c1ccc(F)cc1`, the B-score is -0.437.

Regarding `Cc1ccc(NC(=O)C2CC(c3ccc(F)cc3)=NO2)cc1` (centres undefined), the B-score was 0.0436.

With `COC(C[C@@H](O)[C@H](C)[C@H](O)COCc1ccccc1)OC`, the B-score was 0.321.

As for `Cc1sc(NC(=S)NC(=O)c2cccs2)nc1-c1ccc(CC(C)C)cc1`, the B-score is -0.0675.

As for `Cc1ccc(C(=O)Nc2ccc3c(c2)OCO3)cc1S(=O)(=O)N1CCCCC1`, the B-score is -5.28 (active).

Regarding `CCOC(=O)Cc1csc(NC(=O)C(C)(C)C)n1`, the B-score was 0.211.

With `COc1ccc2c(c1)CCNC2Cc1ccc(OC)c(O)c1` (centres undefined), the B-score is 0.0462.

Take `COc1ccccc1NC(=O)CC(NCCN(C)C)C(=O)O` (centres undefined): the B-score was -0.277.

For `CCO[C@H]1OC(C(=O)N2CCOCC2)=C[C@@H](c2ccc3c(c2)OCO3)[C@@H]1CCCO`, the B-score was -0.694.

For `O=C(CCCN1C(=O)c2cccc3cccc(c23)C1=O)N1CCN(Cc2ccc3c(c2)OCO3)CC1`, the B-score was -2.86.

As for `COc1ccc(NC(=O)c2c(SC)nsc2SC)cc1`, the B-score was 0.226.

As for `COCCCn1c(SCc2cccc(OC)c2)nc2cc(OC)c(OC)cc2c1=N`, the B-score was -0.819.

With `CCO[C@H]1OC(C(=O)N2CCN(Cc3ccccc3)CC2)=C[C@@H](c2cn(C(C)=O)c3ccccc23)[C@@H]1CCCO`, the B-score was -1.16.

As for `COc1ccc(CCNC(=O)C2CC3Cn4c(nc5cc(C)c(C)cc54)C3N2C)cc1` (centres undefined), the B-score is 0.841.

On to `CCn1cc(C(=O)NCC2COc3ccccc3O2)c2cc(OC)c(OC)cc2c1=O` (centres undefined), for which the B-score is -0.122.
